Data from PubChem BioAssay AID743201 (The Scripps Research Institute Molecular Screening Center, 2013).
Hit rate of the full screen: of about 1,500 compounds, about 420 (28%) were called active. Cut-off read from the data, not from the text of the source: active = inhibition above about 9.5%; inactive = the rest. Only a sample is shown.

Assay: cytotoxicity in LD9 cells, cytotoxicity control for cell surface PrPc inhibitor project, cell-based, luminescence, high throughput (AID 743201)
Settings: luminescence viability, at 13.8 µM, active compounds read high
With `O=C(/C=C/c1ccc([N+](=O)[O-])o1)NNC(=O)c1ccc(F)cc1` the inhibition was 81% (active). For `C=CCNC(=O)CSc1nc2scc(-c3ccco3)c2c(=O)n1CC=C`, the inhibition was -1.71% (inactive). In the case of `CN1/C(=C\C(=O)c2oc3ccccc3c2N)C(C)(C)c2ccccc21`, the inhibition is reported as 7.55% (inactive). With `Cc1ccc(CNC(=O)Nc2nnc([C@H]3C[C@H](O)[C@@H](CO)O3)s2)cc1` the inhibition was -1.07% (inactive). In the case of `Cc1cc2cc(CNC(=O)c3ccc(S(=O)(=O)N4CCOCC4)cc3)ccc2[nH]1`, the inhibition is reported as -3.01% (inactive). In the case of `NC(=O)C1CCN(Cc2nc3c(Br)cc(Br)cc3c(=O)[nH]2)CC1`, the inhibition is reported as -0.26% (inactive). With `Cc1[nH]n(-c2ccccc2)c(=O)c1/C=N/NC(=O)c1ccoc1C` the inhibition was 21.3% (active). In the case of `O=C(Cc1ccccc1)Nc1cccc(NC(=O)c2ccccc2)c1`, the inhibition is reported as -4% (inactive). With `Cc1cccc(NC(=O)c2nc(S(=O)(=O)Cc3ccccc3)ncc2Cl)c1` the inhibition was 88.2% (active). For `Cc1ccc(Oc2cnn(-c3ccccc3)c(=O)c2Br)cc1`, the inhibition was -5.84% (inactive). In the case of `Cn1c(=S)sc2ccc3ccccc3c21`, the inhibition is reported as -9.96% (inactive). In the case of `CCOC(=O)c1c(-c2ccccc2)oc2cc(Br)c(O)cc12`, the inhibition is reported as -6.88% (inactive). With `CCc1nc(SCC(=O)NNC(=O)c2ccc(C)cc2)c2ccccc2n1` the inhibition was -9.92% (inactive). With `O=C(Nc1ccc(N2CCN(C(=O)c3ccccc3)CC2)c(Cl)c1)c1cccnc1` the inhibition was 10.4% (active). With `O=C(c1ccc(F)cc1)c1cn(Cc2ccc(F)cc2)c2cc3c(cc2c1=O)OCCO3` the inhibition was 0.17% (inactive). With `CC1(C)Cc2ccccc2-c2[nH]c(=S)[nH]c(=O)c21` the inhibition was 0.24% (inactive). For `CCC(C)(O)C(=O)OC1C(=O)OC2CC3C(C)=CC(=O)C(O)C3(C)C3C4(O)OCC23C1C(C)C4O` (stereo not drawn), the inhibition was 31.5% (active). For `Cc1cccc(CS(=O)(=O)c2ncc(Cl)c(C(=O)Nc3ccc(F)cc3)n2)c1`, the inhibition was 97.1% (active). With `O=C(Nc1ccc(C2CC2(Cl)Cl)cc1)c1cccc([N+](=O)[O-])c1` (stereo not drawn) the inhibition was 22.1% (active). With `CC(=O)N1CCCc2cc(S(=O)(=O)N3CCCC(C(=O)NCc4ccc(Cl)cc4)C3)ccc21` (stereo not drawn) the inhibition was 4.27% (inactive). For `COc1ccc2c(Cl)c(-c3nnco3)sc2c1`, the inhibition was 0.91% (inactive). In the case of `CCOC(=O)c1c(C)[nH]c(=S)c(C#N)c1-c1ccccc1`, the inhibition is reported as -0.71% (inactive). With `Cc1ccc(NC(=O)c2sc3nc(N)c(C#N)cc3c2N)cc1` the inhibition was 14.7% (active). For `Fc1ccc2[nH]c3c(N4CCSCC4)ncnc3c2c1`, the inhibition was 49.1% (active). In the case of `CCCCCCCCCCCCn1ccc(=N)cc1`, the inhibition is reported as 33.6% (active). With `CCCc1nc(SCC(=O)Nc2ccc(S(=O)(=O)N(C)C)cc2)c2ccccc2n1` the inhibition was 11.4% (active). With `COC(=O)CSc1nc(C2CC2)nc2ccccc12` the inhibition was 2.09% (inactive). In the case of `COc1ccc(C(=O)Nc2nc(-c3ccc(S(=O)(=O)N4CCOCC4)cc3)cs2)cc1`, the inhibition is reported as 24.7% (active). With `N#Cc1ccc(OCC(=O)Nc2nc(-c3ccccn3)cs2)cc1` the inhibition was 6.29% (inactive). With `Cc1nc(/N=C(\N)NC(=O)NC2CCCCC2)nc2ccccc12` the inhibition was 13.3% (active). For `O=C(Nc1cccn(Cc2ccccc2Cl)c1=O)NC1CCCCC1`, the inhibition was -0.08% (inactive). For `COc1cccc2sc3cc(NCC[C@@H]4CCCN4C)ccc3c(=O)c12`, the inhibition was 3.87% (inactive). For `O=C(COC(=O)c1ccccc1SCC(=O)NC1CCCCC1)NC1CCCCC1`, the inhibition was -4.15% (inactive). With `CO[C@H]([C@H](C)/C=C/N(C)C=O)[C@@H](C)C(=O)CC[C@H](C)[C@H](O)[C@H](C)[C@H]1OC(=O)/C=C/C(C)=C/[C@H](O)[C@H](OC)C[C@@H]2C=CC[C@@H](C[C@H](OC)[C@@]3(CO3)[C@@H](OC)C[C@@H](OC)[C@@H]1C)O2` the inhibition was 22.6% (active). In the case of `O=C(Oc1ccccc1)Oc1ccc2c(c1)oc(=O)c1ccccc12`, the inhibition is reported as -2.43% (inactive). With `CN(C)CCNC(=O)c1ccc(Cl)c2cc3ccccc3nc12` the inhibition was 62.4% (active). For `CCCCC(=O)NC(c1ccc(OC)c(OC)c1)c1ccc2cccnc2c1O` (stereo not drawn), the inhibition was 34.6% (active). In the case of `O=C1CCCC2=C1C(c1cccs1)n1nc(SCc3ccccc3)nc1N2` (stereo not drawn), the inhibition is reported as -3.22% (inactive). For `CC(=O)c1nc(N2C(=O)C3CC=C(C)CC3C2=O)sc1C` (stereo not drawn), the inhibition was -5.65% (inactive). For `Cc1ccnc(NC(=O)C2CCN(S(=O)(=O)c3c(C)c(C)cc(C)c3C)CC2)c1`, the inhibition was -5.26% (inactive). For `CCCCCCCCn1c2c(c(=N)c3c1CCC3)CCCC2`, the inhibition was 27.8% (active). With `Cc1ccsc1C(=O)OCC(=O)Nc1cccc(F)c1` the inhibition was -2.87% (inactive). With `N#Cc1c(-c2cccs2)nc(SCC(=O)c2ccc(Br)cc2)[nH]c1=O` the inhibition was -2.36% (inactive). With `CCCOc1ccc(C2C(C(=O)c3ccc(C)o3)=C(O)C(=O)N2CCCn2ccnc2)cc1` (stereo not drawn) the inhibition was -8.43% (inactive). With `Cc1cc2ccccc2n1CCNC(=O)COc1ccc2ccccc2c1` the inhibition was 3.16% (inactive). For `O=C(CC(O)(C(F)(F)F)C(F)(F)F)Nc1ccc(Cl)c(Cl)c1`, the inhibition was 59.4% (active). With `Cc1sc2ncnc(SCC(=O)Nc3ccc(CN4CCCC4)cc3)c2c1C` the inhibition was 4.39% (inactive). In the case of `CCCCNc1c(-c2cccc(Sc3ccc(OC)cc3)c2)nc2ccccn12`, the inhibition is reported as 17.3% (active). With `COC(=O)Cc1[nH]n(-c2nc3ccccc3s2)c(=O)c1C(C)=Nc1ccc(OC)cc1` the inhibition was -5.36% (inactive). With `O=c1[nH]cccc1-c1nc2ccccc2n1Cc1ccc(Cl)cc1` the inhibition was 18% (active). In the case of `CC(=O)N1CCCc2cc(S(=O)(=O)N3CCCC(C(=O)N4CCN(c5cccc(Cl)c5)CC4)C3)ccc21` (stereo not drawn), the inhibition is reported as 24.1% (active). For `FC(F)(F)c1cccc(NC(=S)OC2CCC23CCC(c2ccccc2)CC3)c1` (stereo not drawn), the inhibition was 6.03% (inactive). In the case of `COc1ccc(OC)c(NC(=O)c2cc(-c3cc(F)ccc3OCC3CCCO3)n[nH]2)c1` (stereo not drawn), the inhibition is reported as 6.36% (inactive). In the case of `N#C/C=C1\Sc2ccccc2C(=O)N1CC(=O)N1CCN(S(=O)(=O)c2ccccc2)CC1`, the inhibition is reported as -0.34% (inactive). With `Cc1ccc(CSc2ccc(S(=O)(=O)N3CCCCC3)cn2)cc1` the inhibition was -3.1% (inactive). With `CC(=O)N1c2ccc(S(=O)(=O)N3CCCC(C(=O)Nc4cccc(F)c4)C3)cc2CC1C` (stereo not drawn) the inhibition was 10.8% (active). For `COc1ccc(NC(=O)COC(=O)CNC(=O)C2CCCCC2)cc1`, the inhibition was -1.65% (inactive). With `CCc1c(C)nc2cc(-c3cccs3)[nH]n2c1=O` the inhibition was -5.48% (inactive). With `CC(=O)Nc1cccc(OCC(=O)/C=C2\N(C)c3ccccc3C2(C)C)c1` the inhibition was 13.8% (active). In the case of `O=C(NC(Nc1nc2ccc([N+](=O)[O-])cc2s1)(C(F)(F)F)C(F)(F)F)c1ccccc1`, the inhibition is reported as 60.2% (active). For `COc1cc(-n2c(=S)[nH]c3ccc(C)cc3c2=O)c(Cl)cc1Cl`, the inhibition was -3.19% (inactive). For `CC(=O)c1sc2nc(SCC(=O)N3CCCCC3)[nH]c(=O)c2c1C`, the inhibition was -4.99% (inactive). With `COc1ccc(S(=O)(=O)N2CCOCC2)cc1NC(=O)CSc1ncnc2ccccc12` the inhibition was -10% (inactive).
